Test results from PubChem BioAssay (NCI).
The panel holds about 83,000 compounds, 20% with a hit somewhere; the sample as a whole holds those more often.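 For each line, cells grew in 96-well plates with the test compound present at a single concentration for 48 hours.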 Calls of active or inactive are those of the source. How the source made its calls: active means growth percent below 10; inactive means the rest.

Key:
Test in all cases: NCI-60 one-dose screen, 48 h (100 = growth as untreated, 0 = no growth, -100 = all killed)
Conditions in all cases: 10 µM unless noted
OVCAR-8 ovarian = tested on: OVCAR-8 ovarian
OVCAR-5 ovarian = tested on: OVCAR-5 ovarian
OVCAR-4 ovarian = tested on: OVCAR-4 ovarian
SK-OV-3 ovarian = tested on: SK-OV-3 ovarian
IGROV1 ovarian = tested on: IGROV1 ovarian
OVCAR-3 ovarian = tested on: OVCAR-3 ovarian
HS 578T breast = tested on: HS 578T breast
NCI/ADR-RES ovarian = tested on: NCI/ADR-RES ovarian
T-47D breast = tested on: T-47D breast
BT-549 breast = tested on: BT-549 breast
MDA-MB-435 melanoma = tested on: MDA-MB-435 melanoma
SW-620 colon = tested on: SW-620 colon
MCF7 breast = tested on: MCF7 breast
HCT-116 colon = tested on: HCT-116 colon
HCC-2998 colon = tested on: HCC-2998 colon
KM12 colon = tested on: KM12 colon
RPMI-8226 leukemia = tested on: RPMI-8226 leukemia

Measured: growth

CN(C)c1ccc(-n2nc3ccccc3n2)cc1
inactive: OVCAR-8 ovarian 97.3% | OVCAR-5 ovarian 80.3% | OVCAR-4 ovarian 115% | SK-OV-3 ovarian 113% | OVCAR-3 ovarian 93.7% | HS 578T breast 96.4% | NCI/ADR-RES ovarian 106% | T-47D breast 78.4% | BT-549 breast 91.6% | MDA-MB-435 melanoma 100% | SW-620 colon 95.9% | MCF7 breast 89.9% | HCT-116 colon 77% | HCC-2998 colon 75.3% | KM12 colon 108%
active: IGROV1 ovarian -38.5%

COC(=O)c1c(NC(=O)CSc2nnnn2-c2ccc(OC)cc2)sc(C)c1C
inactive: RPMI-8226 leukemia 89.8% | OVCAR-8 ovarian 87% | OVCAR-5 ovarian 103% | OVCAR-4 ovarian 94.5% | SK-OV-3 ovarian 95.9% | OVCAR-3 ovarian 99.2% | HS 578T breast 31.7% | NCI/ADR-RES ovarian 83.9% | T-47D breast 92.5% | BT-549 breast 99.6% | MDA-MB-435 melanoma 109% | SW-620 colon 96.2% | MCF7 breast 85.8% | HCT-116 colon 92.1% | HCC-2998 colon 87.6% | KM12 colon 98.7%

CCCCCCCCCCN1CCC(N2CCCCC2)CC1
inactive: OVCAR-5 ovarian 41.5% | OVCAR-4 ovarian 53.7% | SK-OV-3 ovarian 20.9% | OVCAR-3 ovarian 20.1% | NCI/ADR-RES ovarian 49.7% | BT-549 breast 37.5% | HCC-2998 colon 14.8%
active: RPMI-8226 leukemia -44.8% | OVCAR-8 ovarian -1.39% | HS 578T breast -5.23% | T-47D breast -55.9% | MDA-MB-435 melanoma -25% | SW-620 colon -56.9% | MCF7 breast -60.8% | HCT-116 colon -65.2% | KM12 colon -6.35%

COc1ccc(N2CCN(CC(=O)N3CCN(c4nnc(-c5ccc(Cl)cc5)c(-c5ccc(Cl)cc5)n4)CC3)CC2)cc1
active: RPMI-8226 leukemia -14.8%
inactive: OVCAR-5 ovarian 91.6% | OVCAR-4 ovarian 55.5% | SK-OV-3 ovarian 99.5% | OVCAR-3 ovarian 52% | HS 578T breast 52.9% | NCI/ADR-RES ovarian 61.7% | T-47D breast 31.6% | BT-549 breast 66.1% | MDA-MB-435 melanoma 57.5% | SW-620 colon 69.2% | MCF7 breast 37.3% | HCT-116 colon 29.2% | HCC-2998 colon 51% | KM12 colon 44.7%

CCSCC1CC(O)(c2ccccc2)C(c2ccccc2)C(c2ccc(Cl)cc2)O1 (centres undefined)
active: RPMI-8226 leukemia 4.54% | OVCAR-8 ovarian -11.2% | SK-OV-3 ovarian 9.49% | OVCAR-3 ovarian -26.4% | HS 578T breast -11% | T-47D breast -7.67% | MDA-MB-435 melanoma -17.3% | SW-620 colon 1.98% | MCF7 breast 0.0329% | HCT-116 colon 1.69% | KM12 colon -31.2%
inactive: OVCAR-5 ovarian 24.7% | OVCAR-4 ovarian 33.8% | IGROV1 ovarian 32.6% | NCI/ADR-RES ovarian 17.1% | HCC-2998 colon 17.9%

O=C(/C=C/c1c(-c2ccccc2)[nH]c2ccccc12)S(=O)(=O)c1ccccc1
inactive: RPMI-8226 leukemia 21.4% | OVCAR-5 ovarian 100% | OVCAR-4 ovarian 80.1% | SK-OV-3 ovarian 89.5% | IGROV1 ovarian 51.8% | OVCAR-3 ovarian 68.9% | HS 578T breast 90.1% | NCI/ADR-RES ovarian 16.4% | T-47D breast 29.4% | BT-549 breast 87.9% | SW-620 colon 39.8% | MCF7 breast 43.3% | HCT-116 colon 46.1% | HCC-2998 colon 60.7% | KM12 colon 36.3%
active: MDA-MB-435 melanoma 9.36%

N[C@H](CS)C(=O)O
inactive: RPMI-8226 leukemia 101% | OVCAR-5 ovarian 103% | OVCAR-4 ovarian 102% | SK-OV-3 ovarian 107% | OVCAR-3 ovarian 122% | HS 578T breast 115% | NCI/ADR-RES ovarian 112% | T-47D breast 103% | BT-549 breast 98.3% | MDA-MB-435 melanoma 104% | SW-620 colon 106% | MCF7 breast 87.9% | HCT-116 colon 112% | HCC-2998 colon 112% | KM12 colon 109%

CCOC(=O)N1CCC(N=C2CSc3nnc(-c4cc(C(F)(F)F)cc(C(F)(F)F)c4)n3N2)CC1
inactive: RPMI-8226 leukemia 29% | OVCAR-8 ovarian 22.2% | OVCAR-5 ovarian 25.6% | OVCAR-4 ovarian 25.1% | SK-OV-3 ovarian 41.4% | IGROV1 ovarian 44.1% | OVCAR-3 ovarian 28.5% | HS 578T breast 21.5% | NCI/ADR-RES ovarian 14.1% | T-47D breast 34% | MDA-MB-435 melanoma 24.9% | SW-620 colon 36.2% | MCF7 breast 13.6% | KM12 colon 34.5%
active: HCT-116 colon -10.9%

O=C1/C(=C/c2ccc(F)cc2)Cc2ccccc21
inactive: RPMI-8226 leukemia 98% | OVCAR-8 ovarian 101% | OVCAR-5 ovarian 92.6% | OVCAR-4 ovarian 87.7% | SK-OV-3 ovarian 110% | IGROV1 ovarian 105% | OVCAR-3 ovarian 110% | HS 578T breast 109% | NCI/ADR-RES ovarian 107% | T-47D breast 103% | MDA-MB-435 melanoma 107% | SW-620 colon 104% | MCF7 breast 27.3% | HCT-116 colon 87.9% | HCC-2998 colon 89.9% | KM12 colon 106%

CCN(CC)c1ccc(C(=C2C=CC(=[N+](CC)Cc3cccc(S(=O)(=O)O)c3)C=C2)c2ccc(N(CC)Cc3cccc(S(=O)(=O)O)c3)cc2)cc1
inactive: OVCAR-5 ovarian 68.2% | OVCAR-4 ovarian 67.1% | SK-OV-3 ovarian 85.3% | IGROV1 ovarian 16.1% | OVCAR-3 ovarian 14.2% | HS 578T breast 71.9% | NCI/ADR-RES ovarian 92.6% | BT-549 breast 46.6% | MDA-MB-435 melanoma 41.5% | SW-620 colon 22.9% | MCF7 breast 52.1% | HCC-2998 colon 21%
active: RPMI-8226 leukemia -43.1% | T-47D breast 8.92% | HCT-116 colon 3.12% | KM12 colon 3.78%

Cc1c2oc3c(C)ccc(C(=O)OC(C)C4NC(=O)C(C(C)C)N(C)C(=O)CN(C)C(=O)C5CCCN5C(=O)C(C(C)C)NC4=O)c3nc-2c(C(=O)OC(C)C2NC(=O)C(C(C)C)N(C)C(=O)CN(C)C(=O)C3CCCN3C(=O)C(C(C)C)NC2=O)c(N)c1=O (centres undefined)
inactive: OVCAR-5 ovarian 14.6% | SK-OV-3 ovarian 22.5% | NCI/ADR-RES ovarian 16.9%
active: IGROV1 ovarian 7.56% | OVCAR-3 ovarian 5.3% | HS 578T breast -2.72% | T-47D breast 5.74% | BT-549 breast -38.1% | MDA-MB-435 melanoma -71.1% | SW-620 colon 3.76% | MCF7 breast 5.55% | HCT-116 colon 7.39% | HCC-2998 colon -34.4% | KM12 colon 0.674%

C[C@H]1C(=O)N2c3ccccc3[C@@]3(O)C[C@@H](n4cnc5ccccc5c4=O)C(=O)N1[C@@H]23
inactive: RPMI-8226 leukemia 125% | OVCAR-8 ovarian 91.7% | OVCAR-5 ovarian 110% | OVCAR-4 ovarian 109% | SK-OV-3 ovarian 104% | OVCAR-3 ovarian 115% | HS 578T breast 32.9% | NCI/ADR-RES ovarian 104% | T-47D breast 99.1% | BT-549 breast 103% | MDA-MB-435 melanoma 109% | SW-620 colon 107% | MCF7 breast 98.9% | HCT-116 colon 93.8% | HCC-2998 colon 98.5% | KM12 colon 113%

COc1cc(/C=C/C(=O)c2c(C)n([O-])c3ccccc3[n+]2=O)cc(OC)c1OC
active: RPMI-8226 leukemia 9.32% | IGROV1 ovarian -15.8%
inactive: OVCAR-8 ovarian 30.6% | OVCAR-5 ovarian 80.6% | OVCAR-4 ovarian 46.9% | SK-OV-3 ovarian 58.3% | OVCAR-3 ovarian 59.2% | HS 578T breast 43.2% | NCI/ADR-RES ovarian 43.4% | T-47D breast 34.9% | MDA-MB-435 melanoma 46.3% | SW-620 colon 43.7% | MCF7 breast 20.8% | HCT-116 colon 30.6% | HCC-2998 colon 60.5% | KM12 colon 61.2%

Cc1cc(C)c2c(N)c3cccc(C)c3nc2n1
inactive: HS 578T breast 73.2%
active: RPMI-8226 leukemia -35% | OVCAR-5 ovarian -22.9% | OVCAR-4 ovarian 2.47% | SK-OV-3 ovarian 2.68% | IGROV1 ovarian -38.1% | OVCAR-3 ovarian -35.7% | NCI/ADR-RES ovarian -28.9% | T-47D breast -3.39% | BT-549 breast 0.0119% | MDA-MB-435 melanoma 2.84% | SW-620 colon -1.92% | MCF7 breast 6.02% | HCT-116 colon -39.4% | HCC-2998 colon -38.7% | KM12 colon 6.37%

O=C(Nc1ccc(Cl)cc1)Nc1nc2ccc(OC(F)(F)F)cc2o1
inactive: OVCAR-8 ovarian 85.4% | OVCAR-5 ovarian 95.9% | OVCAR-4 ovarian 83.7% | SK-OV-3 ovarian 103% | IGROV1 ovarian 130% | OVCAR-3 ovarian 74.3% | HS 578T breast 143% | NCI/ADR-RES ovarian 95% | T-47D breast 41.1% | BT-549 breast 146% | MDA-MB-435 melanoma 112% | SW-620 colon 98.4% | MCF7 breast 76.6% | HCT-116 colon 85% | HCC-2998 colon 140% | KM12 colon 68.3%

Cc1ccc(S(=O)(=O)N2CCN(C(=O)CSc3nc4ccc(C)cc4[nH]3)CC2)cc1
inactive: OVCAR-8 ovarian 74.5% | OVCAR-5 ovarian 117% | OVCAR-4 ovarian 107% | SK-OV-3 ovarian 114% | OVCAR-3 ovarian 111% | HS 578T breast 126% | NCI/ADR-RES ovarian 107% | T-47D breast 99.8% | BT-549 breast 106% | MDA-MB-435 melanoma 109% | SW-620 colon 102% | MCF7 breast 98.3% | HCT-116 colon 103% | HCC-2998 colon 122% | KM12 colon 105%

COc1cccc(N2CCN(CC(=O)N3CCN(c4nnc(-c5ccc(Cl)cc5)c(-c5ccc(Cl)cc5)n4)CC3)CC2)c1
inactive: OVCAR-5 ovarian 85.9% | OVCAR-4 ovarian 57.9% | SK-OV-3 ovarian 95.6% | OVCAR-3 ovarian 68.1% | HS 578T breast 58.4% | NCI/ADR-RES ovarian 65.2% | T-47D breast 27.2% | BT-549 breast 88.4% | MDA-MB-435 melanoma 70.9% | SW-620 colon 72.3% | MCF7 breast 41.2% | HCC-2998 colon 80.6% | KM12 colon 56.5%
active: RPMI-8226 leukemia -37.2%

CC(=O)/C(=C/c1ccc(Cl)cc1)C(=O)c1ccccc1
inactive: RPMI-8226 leukemia 34.8% | OVCAR-8 ovarian 89.2% | OVCAR-5 ovarian 111% | OVCAR-4 ovarian 79.7% | SK-OV-3 ovarian 101% | IGROV1 ovarian 91.6% | OVCAR-3 ovarian 91.3% | NCI/ADR-RES ovarian 85.2% | T-47D breast 83% | BT-549 breast 97.4% | MDA-MB-435 melanoma 61.4% | SW-620 colon 61.3% | MCF7 breast 53.1% | HCT-116 colon 66% | HCC-2998 colon 99.2%
